{
  "source": "PubChem BioAssay (Tox21)",
  "note": "Inconclusive results are not listed. Entries that show only a call come without a potency. Calls of active or inactive are those of the source. Calls follow the shape of the full dose curve. Potency is read from the fitted curve at half-maximal effect.",
  "data": [
    {"assay": "qHTS assay for small molecule agonists of the p53 signaling pathway - cell viability (AID 651633); also: nearly all actives have a fitted effect of over 30% in size", "details": "p53RE-bla HCT-116 viability, ATP luminescence, 16 h; series mostly up to 83.3 µM", "summary_of_the_method": "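p53RE-bla cells, seeded at 4,000 per well and rested 5 h at 37 C/5% CO2, received compounds in DMSO for 16 h at 37 C. CellTiter-Glo was then added, and luminescence was read after 30 min at room temperature to gauge cytotoxicity.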", "values": [
      {"smiles": "CCCCN(CCCC)CC(O)c1cc(Cl)cc2c1-c1ccc(Cl)cc1/C2=C/c1ccc(Cl)cc1", "note": "(centres undefined)", "Potency": "inactive"},
      {"smiles": "CCCCCc1ccc(Cl)cc1", "Potency": "inactive"},
      {"smiles": "C=Cc1cccc(C)c1", "Potency": "inactive"},
      {"smiles": "CC(C)OC(=O)C(O)(CC(=O)O)CC(=O)O", "Potency": "inactive"},
      {"smiles": "Clc1nnc(Cl)c2ccccc12", "Potency": "inactive"},
      {"smiles": "[Cl][Pt-2]([Cl])([Cl])[Cl]", "Potency": "inactive"},
      {"smiles": "O=S(=O)(O)c1ccc(N=Nc2c(O)ccc3ccccc23)cc1", "Potency": "inactive"},
      {"smiles": "CCOC(=O)NNc1ccc(N(CC)CC(C)O)nn1", "note": "(centres undefined)", "Potency": "inactive"},
      {"smiles": "CC(C)(C)C1CCC(=O)CC1", "Potency": "inactive"},
      {"smiles": "C1CCC(SSC2CCCCC2)CC1", "Potency": "inactive"},
      {"smiles": "CCN(CC)c1ccc2c(-c3ccc(S(=O)(=O)O)cc3S(=O)(=O)[O-])c3ccc(=[N+](CC)CC)cc-3oc2c1", "Potency": "9.99 µM (active)"},
      {"smiles": "COc1ccc(NC(=O)CC(C)=O)cc1", "Potency": "inactive"}
    ]},
    {"assay": "qHTS assay for small molecules that induce genotoxicity in human embryonic kidney cells expressing luciferase-tagged ATAD5 - cell viability (AID 651634); also: nearly all actives have a fitted effect of over 25% in size", "details": "HEK293T ATAD5-luc cells viability, CellTiter-Fluor, 15.5 h; series mostly up to 83.3 µM", "summary_of_the_method": "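Quantitative high-throughput format. HEK293T cells expressing ATAD5 fused to luciferase were plated at 2,000 cells/well and treated 15.5 hr with compound versus DMSO. Viability was determined by fluorescent live-cell protease substrate, 30 min at 37C.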", "values": [
      {"smiles": "CCCCNS(=O)(=O)c1ccc(C)cc1", "Potency": "inactive"},
      {"smiles": "CCCCCCCCCCCCCC[N+](C)(C)C", "Potency": "inactive"},
      {"smiles": "O=C(Oc1ccccc1)Oc1ccccc1", "Potency": "inactive"},
      {"smiles": "OC1CCCc2ccccc21", "note": "(centres undefined)", "Potency": "inactive"},
      {"smiles": "OC[C@H]1O[C@H](O[C@H]2O[C@H](CO)[C@@H](O)[C@H](O)[C@H]2O)[C@H](O)[C@@H](O)[C@@H]1O", "Potency": "inactive"},
      {"smiles": "CC(C)CCCCCOC(=O)CCS", "Potency": "inactive"},
      {"smiles": "CCC(COC(=O)CCS)(COC(=O)CCS)COC(=O)CCS", "Potency": "inactive"},
      {"smiles": "COC(=O)Nc1nc2ccc(C(=O)c3ccccc3)cc2[nH]1", "Potency": "inactive"},
      {"smiles": "CC(=O)OCC=C(C)C", "Potency": "inactive"},
      {"smiles": "CCCCCCOC(=O)C(C)CC", "note": "(centres undefined)", "Potency": "inactive"},
      {"smiles": "COC(=O)c1ccccc1C", "Potency": "inactive"},
      {"smiles": "CN(C)Cc1cc(C(C)(C)C)c(O)c(C(C)(C)C)c1", "Potency": "inactive"},
      {"smiles": "CC/C=C\\CCCCCO", "Potency": "inactive"},
      {"smiles": "Cc1ccc(N/N=c2\\c(=O)cc/c(=N\\Nc3ccc(S(=O)(=O)O)cc3)c2=O)c(C)c1", "Potency": "61.1 µM (active)"},
      {"smiles": "O=C(/C=C/c1ccccc1)OC/C=C/c1ccccc1", "Potency": "inactive"},
      {"smiles": "CCC(=O)OC(=O)CC", "Potency": "inactive"},
      {"smiles": "COc1cc(S(=O)(=O)O)c(C)cc1N=Nc1c(O)ccc2cc(S(=O)(=O)O)ccc12", "Potency": "27.3 µM (active)"},
      {"smiles": "O=[N+]([O-])c1cccc(C(F)(F)F)c1", "Potency": "inactive"},
      {"smiles": "CCO[Si](OCC)(OCC)OCC", "Potency": "inactive"},
      {"smiles": "Cc1ccc(-c2ccccc2)cc1", "Potency": "inactive"},
      {"smiles": "ClCCl", "Potency": "inactive"},
      {"smiles": "CN1CCCCC1CCN1c2ccccc2Sc2ccc(S(C)=O)cc21", "note": "(centres undefined)", "Potency": "inactive"},
      {"smiles": "C[Si](Cl)(c1ccccc1)c1ccccc1", "Potency": "inactive"},
      {"smiles": "NC(=S)NC(N)=S", "Potency": "inactive"},
      {"smiles": "O=C(O)[C@H](O)[C@@H](O)[C@H](O[C@@H]1O[C@H](CO)[C@H](O)[C@H](O)[C@H]1O)[C@H](O)CO", "Potency": "inactive"},
      {"smiles": "CCCCN(CCCC)CC(O)c1cc(Cl)cc2c1-c1ccc(Cl)cc1/C2=C/c1ccc(Cl)cc1", "note": "(centres undefined)", "Potency": "inactive"},
      {"smiles": "CCCCCc1ccc(Cl)cc1", "Potency": "inactive"},
      {"smiles": "C=Cc1cccc(C)c1", "Potency": "inactive"},
      {"smiles": "CC(C)OC(=O)C(O)(CC(=O)O)CC(=O)O", "Potency": "inactive"},
      {"smiles": "Clc1nnc(Cl)c2ccccc12", "Potency": "inactive"},
      {"smiles": "[Cl][Pt-2]([Cl])([Cl])[Cl]", "Potency": "inactive"},
      {"smiles": "O=S(=O)(O)c1ccc(N=Nc2c(O)ccc3ccccc23)cc1", "Potency": "27.3 µM (active)"},
      {"smiles": "CCOC(=O)NNc1ccc(N(CC)CC(C)O)nn1", "note": "(centres undefined)", "Potency": "inactive"},
      {"smiles": "CC(C)(C)C1CCC(=O)CC1", "Potency": "inactive"},
      {"smiles": "C1CCC(SSC2CCCCC2)CC1", "Potency": "inactive"},
      {"smiles": "CCN(CC)c1ccc2c(-c3ccc(S(=O)(=O)O)cc3S(=O)(=O)[O-])c3ccc(=[N+](CC)CC)cc-3oc2c1", "Potency": "25.1 µM (active)"},
      {"smiles": "COc1ccc(NC(=O)CC(C)=O)cc1", "Potency": "inactive"}
    ]}
  ]
}
